Screening data: PubChem, several laboratories
m5-HT2A agonist: agonists of mouse serotonin 5-HT2A receptor (HTR2A); CHO-K1 mHTR2A beta-arrestin complementation, luminescence; percent of 30 µM serotonin response; activation, % at 7.6 µM; 360,000 tested, 0.66% active;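 active = activation above a run cutoff, the mean activation of all tested compounds plus 3 SD, cut at about 14% in these data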
CTSL1 counter: blocks F. hepatica cathepsin L1 in PFM18AAP counter-screen; recombinant F. hepatica cathepsin L1, Z-Leu-Arg-MCA fluorescence; inhibition, % at 5.96 µM; 300,000 tested, 0.49% active; AID 1906;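 active = inhibition above the mean of all tested compounds plus 3 SD, set per screening campaign, cut at about 17% in these data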
LANA-H2B inh: blocks KSHV LANA binding to histone H2A/H2B; Q9QR71; cell-free LANA-H2A/H2B peptide, fluorescence polarization; inhibition, % (no concentration beside the values); 320,000 tested, 0.6% active; AID 2629; in the data active = inhibition mostly above about 10%, no sharp cut-off; inactive = mostly below about 6.7%
HDAC3 inh: human HDAC3 inhibition; inhibition, % at 8.3 µM; AID 2718; recombinant HDAC3, fluorogenic peptide/trypsin coupled, fluorescence; 320,000 tested, 0.15% active; O15379; in the data active = inhibition above about 26%, passing the limit was not always enough; inconclusive = no clear call, values can overlap the other calls
Target sequence (O15379 whole entry, looked up): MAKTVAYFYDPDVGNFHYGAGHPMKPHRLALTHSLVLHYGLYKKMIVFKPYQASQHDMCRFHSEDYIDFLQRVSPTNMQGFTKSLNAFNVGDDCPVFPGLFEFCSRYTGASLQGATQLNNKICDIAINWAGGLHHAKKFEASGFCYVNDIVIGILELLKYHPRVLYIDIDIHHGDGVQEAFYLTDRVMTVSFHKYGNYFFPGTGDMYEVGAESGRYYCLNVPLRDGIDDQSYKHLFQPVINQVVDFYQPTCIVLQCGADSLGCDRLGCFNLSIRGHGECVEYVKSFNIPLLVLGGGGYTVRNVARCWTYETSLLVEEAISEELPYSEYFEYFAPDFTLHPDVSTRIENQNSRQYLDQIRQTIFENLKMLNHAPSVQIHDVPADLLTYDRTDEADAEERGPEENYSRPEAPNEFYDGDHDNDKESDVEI
MOR ag counter: activates human mu opioid receptor in HTR2A counterscreen | U2OS OPRM1 beta-arrestin PathHunter, luminescence; DMSO 0%, DAMGO 9.3 µM 100% | activation, % at 9.3 µM | 2,300 tested, 5.3% active | shares compounds with m5-HT2A agonist | AID 624380;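 active = mean activation above the mean of DMSO-only wells plus 3 SD, cut at about 0.5% in these data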
m5-HT2A ag conf: confirmation of mouse HTR2A serotonin receptor agonists; CHO-K1 PathHunter beta-arrestin recruitment, luminescence; DMSO 0%, 30 µM serotonin 100%; shares compounds with m5-HT2A agonist; 2,300 tested, 19% active; activation, % at 7.6 µM; AID 624381;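 active = mean activation across triplicates above the hit threshold derived in the original primary screen, cut at about 15% in these data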
Hits are given with their value; ! = not confirmed by another sample. In the library only some 1.7% were active in any assay of this set; here they are far more common.

How did O=C(c1ccccn1)N(Cc1ccco1)C1(C(=O)NC2CCCCC2)CCCCC1 do in these assays?
m5-HT2A agonist: inactive; CTSL1 counter: inactive; LANA-H2B inh: inactive; HDAC3 inh: inactive

How did COc1cc(NC(=O)c2c(F)c(F)c(OC)c(F)c2F)ccc1NC(=O)c1cccs1 do in these assays?
m5-HT2A agonist: 16.2; CTSL1 counter: inactive; LANA-H2B inh: inactive; HDAC3 inh: inactive; MOR ag counter: inactive; m5-HT2A ag conf: inactive

How did CCc1ccccc1NC(=O)Nc1ccc(F)cc1F do in these assays?
m5-HT2A agonist: inactive; CTSL1 counter: inactive; LANA-H2B inh: inactive; HDAC3 inh: inactive

How did O=C1C2CCc3ccccc3C2N1c1ccccc1 (configuration not stated) do in these assays?
m5-HT2A agonist: 18; LANA-H2B inh: inactive; HDAC3 inh: inactive; MOR ag counter: inactive; m5-HT2A ag conf: inactive

Results for CCN(CC)CCN(Cc1cc2cc3c(cc2[nH]c1=O)OCCO3)C(=S)NCC(C)C ?
m5-HT2A agonist: 22.0; CTSL1 counter: inactive; LANA-H2B inh: inactive; HDAC3 inh: inactive; MOR ag counter: inactive; m5-HT2A ag conf: inactive

What do the screens show for `C=CCn1c(CCc2ccccc2)nnc1SCC(=O)OC`?
m5-HT2A agonist: inactive; CTSL1 counter: inactive; LANA-H2B inh: inactive; HDAC3 inh: inactive

How did Cc1ccc(S(=O)(=O)NC2=NCN(CCN3CCOCC3)CN2)cc1 do in these assays?
m5-HT2A agonist: 17; CTSL1 counter: inactive; LANA-H2B inh: inactive; HDAC3 inh: inactive; MOR ag counter: inactive; m5-HT2A ag conf: inactive

How did COc1cccc(-n2c(-c3ccccc3)c[nH]c2=S)c1 do in these assays?
m5-HT2A agonist: 22; CTSL1 counter: inactive; LANA-H2B inh: inactive; HDAC3 inh: inactive; MOR ag counter: 0.5; m5-HT2A ag conf: inactive

What do the screens show for `CCCCCCCC(=O)O`?
m5-HT2A agonist: inactive

Results for Cc1cccc(N2C(=O)c3cccc4c(N)ccc(c34)C2=O)c1 ?
m5-HT2A agonist: inactive; CTSL1 counter: inactive; LANA-H2B inh: 61; HDAC3 inh: inconclusive

What do the screens show for `CN=Cc1nc(-c2ccccc2)oc1O`?
m5-HT2A agonist: inactive; CTSL1 counter: inactive; LANA-H2B inh: inactive; HDAC3 inh: inactive

What do the screens show for `O=C(N/N=C/c1ccc(OC(=O)c2ccccc2)c([N+](=O)[O-])c1)c1ccc(O)cc1`?
m5-HT2A agonist: 16.3; CTSL1 counter: inactive; LANA-H2B inh: inactive; HDAC3 inh: inactive; MOR ag counter: inactive; m5-HT2A ag conf: inactive

What do the screens show for `O=C(COC(=O)c1ccccc1O)Nc1cccc(S(=O)(=O)NC2=NCCCCC2)c1`?
m5-HT2A agonist: inactive; CTSL1 counter: inactive; LANA-H2B inh: inactive; HDAC3 inh: inactive

How did S=c1[nH]nc(CSCc2ccccc2Cl)n1C1CCCCC1 do in these assays?
m5-HT2A agonist: 29.3; MOR ag counter: inactive; m5-HT2A ag conf: inactive

Results for CCSc1nc2[nH]ncc2c(=O)[nH]1 ?
m5-HT2A agonist: inactive; CTSL1 counter: inactive; LANA-H2B inh: inactive; HDAC3 inh: inactive

How did CC(C)(CCc1ccccn1)C(=O)C(CCc1ccccn1)CCc1ccccn1 do in these assays?
m5-HT2A agonist: 14; MOR ag counter: inactive; m5-HT2A ag conf: 33

Results for CCOc1ccc(S(=O)(=O)N(CC)CC(=O)NCc2ccncc2)cc1C ?
m5-HT2A agonist: inactive; CTSL1 counter: inactive; LANA-H2B inh: inactive; HDAC3 inh: inactive

Results for CN1C(=O)C(O)(CC(=O)/C=C/c2ccco2)c2ccccc21 (configuration not stated) ?
m5-HT2A agonist: inactive; CTSL1 counter: inactive; LANA-H2B inh: inactive; HDAC3 inh: inactive

What do the screens show for `COc1ccc(CN(C)C(=O)c2ccc(NS(=O)(=O)c3ccc(C)c([N+](=O)[O-])c3)cc2)c(OC)c1OC`?
m5-HT2A agonist: 18; CTSL1 counter: inactive; LANA-H2B inh: inactive; HDAC3 inh: inactive; MOR ag counter: inactive; m5-HT2A ag conf: inactive

Results for CCc1nn(CC(=O)N2CCN(CC)CC2)c(=O)c2cc3sccc3n12 ?
m5-HT2A agonist: inactive; CTSL1 counter: inactive; LANA-H2B inh: inactive; HDAC3 inh: inactive

Results for O=[N+]([O-])c1cccc2cnccc12 ?
m5-HT2A agonist: 15; MOR ag counter: inactive; m5-HT2A ag conf: inactive

Results for Cc1cc(C)cc(NC(=O)COC(=O)CNC(=O)C2CCCCC2)c1 ?
m5-HT2A agonist: inactive; LANA-H2B inh: inactive; HDAC3 inh: inactive

Results for Cc1ccccc1OCC(=O)Nc1cccc(S(=O)(=O)NC2=NCCCCC2)c1 ?
m5-HT2A agonist: inactive; CTSL1 counter: inactive; LANA-H2B inh: inactive; HDAC3 inh: inactive

How did COc1ccc(CCC(=O)OCC(=O)c2c(N)n(CC(C)C)c(=O)n(C)c2=O)cc1 do in these assays?
m5-HT2A agonist: 17; CTSL1 counter: inactive; LANA-H2B inh: inactive; HDAC3 inh: inactive; MOR ag counter: inactive; m5-HT2A ag conf: inactive

How did CCNC(=O)c1ccc(=O)n(Cc2ccc(Cl)cc2Cl)c1 do in these assays?
m5-HT2A agonist: inactive; CTSL1 counter: inactive; LANA-H2B inh: inactive; HDAC3 inh: inactive

How did COc1ncc(-c2ccc3c(c2)S(=O)(=O)c2cccc(C(=O)O)c2C3=O)cn1 do in these assays?
m5-HT2A agonist: 17.9; LANA-H2B inh: inactive; HDAC3 inh: inactive; MOR ag counter: inactive; m5-HT2A ag conf: inactive

Results for CCN1C(=O)[C@@H]2[C@@H]3CN(S(=O)(=O)c4ccc(C)cc4)[C@@H](c4ccccc4Cl)[C@@H]3C(=O)C[C@@H]2C1=O ?
m5-HT2A agonist: inactive

Results for CN(CCNC(=O)C1CC(=O)N(c2ccc(F)c(Cl)c2)C1)Cc1ccccc1 (configuration not stated) ?
m5-HT2A agonist: inactive; CTSL1 counter: inactive; LANA-H2B inh: inactive; HDAC3 inh: inactive

Results for O=C(CCOc1ccccc1)Nc1ccc(S(=O)(=O)Nc2ncccn2)cc1 ?
m5-HT2A agonist: inactive

What do the screens show for `CCN1C(=O)c2cccc3c(Cl)ccc(c23)C1=O`?
m5-HT2A agonist: inactive; CTSL1 counter: inactive; LANA-H2B inh: inactive; HDAC3 inh: inactive

What do the screens show for `O=C(NC(=O)N1CCN(c2cccc(Cl)c2)CC1)c1ccccc1`?
m5-HT2A agonist: 15.0; CTSL1 counter: inactive; LANA-H2B inh: inactive; HDAC3 inh: inactive; MOR ag counter: inactive; m5-HT2A ag conf: inactive

Results for Nc1ccc(C#Cc2ccc3c(=O)c4ccccc4oc3c2)cc1 ?
m5-HT2A agonist: inactive; CTSL1 counter: inactive; LANA-H2B inh: inactive; HDAC3 inh: inactive
